esBAF inh – inhibitors of esBAF chromatin remodeling in mouse ES cells. Bmi1-luciferase knock-in reporter, 24 h; 100% = twice the neutral-well signal. reporter increase, % at 12.5 µM. hit rate 2% among 350,000; in the data active means activation above about 40%; inconclusive means no clear call, values can overlap the other calls;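 further: 0% = median of the plate's neutral control wells and 100% = double that signal; a rise in the Bmi1 reporter signal indicates esBAF inhibition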
HSF1 activator – increases HSF-1 driven luciferase reporter signal | NIH3T3-HGL HSF-1 luciferase reporter, MG132, 8 h; 100% = twice DMSO control signal | activation, % at 9 µM | hit rate 1.7% among 300,000 | AID 504408;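 active means mean replicate activation of at least 50% with a set share of replicates each reaching 50%; inconclusive means only one of those two conditions met; inactive means mean below 50% and too few replicates reaching it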;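 further: 0% = median of the neutral control wells and 100% = twice that signal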
Wnt bcat act – activators of Wnt/beta-catenin signaling; Wnt/beta-catenin reporter cell assay, activator, plate reader; activation, % at 9.35 µM; hit rate 1.2% among 300,000; in the data active means activation above about 30%, passing the limit was not always enough; inconclusive means no clear call, values can overlap the other calls;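 further: 0% = neutral control wells and 100% = positive control wells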
HSF1 inh – HSF1 inhibition; activity change, negative = inhibition, % at 7.5 µM (by protocol); hit rate 0.77% among 300,000; NIH3T3-HGL HSE-luciferase, MG132-induced, luminescence 8 h; active compounds read low;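 active means more than half of replicate wells show activity change below -50%, luminescence cut by over half; inconclusive means some wells, but at most half, below -50%; inactive means no replicate well below -50%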;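 further: luciferase reports HSF-1 transcriptional activity via heat shock element; 0% = median of DMSO wells and -100% = zero luminescence signal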
MITF TRPM1 HTS – MITF TRPM1 promoter activation in melanoma cells. SK-MEL-5 TRPM1-promoter luciferase, 24 h; % of positive control, neutral wells = 0. hit rate 0.75% among 300,000. activation, % at 12.5 µM. AID 588334;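 active means mean activation of at least 80% with every replicate also reaching 80%; inconclusive means mean reaches 80% but some replicate falls short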;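 further: 0% = neutral control wells and 100% = parthenolide positive control wells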
Numbers without * were called inactive. Hits are enriched below; roughly 3.8% of the tested compounds scored in any of these assays.

Results for COc1ccc(CN(C)C[C@@H]2OCCCC[C@@H](C)Oc3ccc(NC(=O)Nc4ccc(F)cc4)cc3C(=O)N([C@@H](C)CO)C[C@@H]2C)cc1 ?
esBAF inh: 2.4

What do the screens show for `CCOC(=O)c1nn(-c2ccc3ccccc3c2)cc1O`?
esBAF inh: 51.0*; HSF1 activator: 9.1; Wnt bcat act: inconclusive; HSF1 inh: 4.1; MITF TRPM1 HTS: 133.2*

How did O=C(COC(=O)c1cc(=O)[nH]c2ccccc12)Nc1nc(-c2ccc(F)cc2)cs1 do in these assays?
esBAF inh: 44.1*; Wnt bcat act: 23.8; MITF TRPM1 HTS: 45.8

How did Cc1ccc(/C(N)=N/OC(=O)c2ccco2)cc1 do in these assays?
esBAF inh: -24.9; HSF1 activator: 55.4*; Wnt bcat act: inconclusive; HSF1 inh: 26.3

How did Cc1ccc(S(=O)(=O)n2nc(C)cc2C)cc1 do in these assays?
esBAF inh: -3.8; HSF1 activator: 4.6; Wnt bcat act: -5.9; HSF1 inh: -0.1

How did CCCCNc1nc(Nc2ccc(C)c(Cl)c2)c2cnn(C)c2n1 do in these assays?
esBAF inh: -6.0; HSF1 activator: 65.0*; Wnt bcat act: 1.3; HSF1 inh: 13.7; MITF TRPM1 HTS: -11.9

What do the screens show for `O=C(CSc1nnc2c(Cl)cc(C(F)(F)F)cn12)N(Cc1ccccc1)Cc1ccccc1`?
HSF1 activator: 104.7*; HSF1 inh: 57.3; MITF TRPM1 HTS: 0.6

What do the screens show for `CC(C)NC(=O)N[C@@H]1CC[C@@H](CCNC(=O)C2CCCC2)O[C@H]1CO`?
esBAF inh: -0.4

What do the screens show for `O=C(COc1cc(F)ccc1[N+](=O)[O-])Nc1ccc2c(c1)OCO2`?
esBAF inh: 57.3*; Wnt bcat act: 22.4; MITF TRPM1 HTS: 64.5

What do the screens show for `Cc1cccc2c1-c1sc(C(=O)Nc3nccs3)cc1CO2`?
esBAF inh: 47.3*; HSF1 activator: 55.9*; Wnt bcat act: 26.9; HSF1 inh: 30.0; MITF TRPM1 HTS: 58.1

How did c1ccc(COc2cccc(CN3CCN(c4ccccn4)CC3)c2)cc1 do in these assays?
esBAF inh: 3.5; HSF1 activator: -63.1; HSF1 inh: -55.2*; MITF TRPM1 HTS: -7.1

Results for CN1C(=O)c2cc(NC(=O)Nc3ccccc3)ccc2OC[C@@H]2O[C@H](CC(=O)NC3CCC3)CC[C@H]21 ?
esBAF inh: -0.4

Results for C[C@H]1CN([C@@H](C)CO)C(=O)c2cc(NC(=O)Cn3cnnn3)ccc2O[C@@H]1CN(C)S(=O)(=O)c1ccc(F)cc1 ?
esBAF inh: -1.2

What do the screens show for `O=S(=O)(c1cccs1)N1CCCc2cccc(O)c21`?
esBAF inh: 45.0*; HSF1 activator: 14.1; Wnt bcat act: 47.9*; HSF1 inh: -3.6; MITF TRPM1 HTS: 95.1*

What do the screens show for `COCCN1CCN(c2c(C)c(C)nc3cc(-c4cccc(OC)c4)nn23)CC1`?
esBAF inh: 51.7*; HSF1 activator: 26.1; Wnt bcat act: 28.8; HSF1 inh: 5.9; MITF TRPM1 HTS: -3.7

Results for COc1ccc(C/C(=N\O)c2ccc(OC)cc2)cc1 ?
esBAF inh: 8.6; HSF1 activator: 52.9*; Wnt bcat act: 13.4; HSF1 inh: 35.1; MITF TRPM1 HTS: 23.0

Results for CCOC(=O)c1cc(C#N)c(NCc2ccccc2)nc1C ?
esBAF inh: 2.5; HSF1 activator: -77.7; HSF1 inh: -72.4*; MITF TRPM1 HTS: 3.7

How did Cc1cccc(NC(=O)c2cc(-c3cc(C)ccc3O)n[nH]2)c1 do in these assays?
esBAF inh: 12.4; HSF1 activator: 103.6*; Wnt bcat act: inconclusive; HSF1 inh: 55.2; MITF TRPM1 HTS: inconclusive

How did CNC[C@H]1Oc2ccc(NC(=O)Cc3cn(C)c4ccccc34)cc2C(=O)N([C@@H](C)CO)C[C@H]1C do in these assays?
esBAF inh: -0.6

What do the screens show for `COc1cc(Cl)cc(/C=C/c2ccc3cccc(O)c3n2)c1OC`?
esBAF inh: 29.8; HSF1 activator: -2.1; Wnt bcat act: 16.7; HSF1 inh: -4.2; MITF TRPM1 HTS: 10.9

What do the screens show for `C[C@H]1CN([C@@H](C)CO)C(=O)c2cccc(NC(=O)C3CCOCC3)c2O[C@@H]1CN(C)Cc1ccncc1`?
esBAF inh: 5.3

What do the screens show for `C[C@@H]1CN([C@@H](C)CO)C(=O)c2cc(NS(=O)(=O)c3ccc(F)cc3)ccc2O[C@@H]1CN(C)S(=O)(=O)c1cccs1`?
esBAF inh: 1.7

What do the screens show for `CC(/C=N/NC(=O)c1ccccc1C)=C\c1ccccc1`?
HSF1 activator: 6.7; Wnt bcat act: inconclusive; HSF1 inh: 10.4

How did Clc1ccc(OCc2nnc(-c3ccccc3Br)o2)cc1 do in these assays?
esBAF inh: -0.2; HSF1 activator: 43.8; HSF1 inh: 15.3; MITF TRPM1 HTS: 19.7

How did O=C(COC(=O)C1CCC1)Nc1ccc(Oc2ccccc2)cc1 do in these assays?
esBAF inh: 4.7; HSF1 activator: 52.3*; Wnt bcat act: 1.8; HSF1 inh: 15.1; MITF TRPM1 HTS: 8.0

Results for CCN1C(=Nc2ccc(Cl)cc2)SC/C1=C\C(=O)OC ?
esBAF inh: 60.6*; HSF1 activator: 30.8; Wnt bcat act: 13.0; HSF1 inh: 26.6; MITF TRPM1 HTS: inconclusive

How did CS(=O)(=O)c1ccc(C(=O)OCc2nnc(-c3ccccc3)o2)cc1[N+](=O)[O-] do in these assays?
HSF1 activator: 225.1*; Wnt bcat act: -2.4; HSF1 inh: 178.4; MITF TRPM1 HTS: -46.9

Results for COc1ccc2nc(NCc3ccccc3)[nH]c2c1 ?
esBAF inh: 32.7; HSF1 activator: 14.3; Wnt bcat act: 4.6; HSF1 inh: 0.4; MITF TRPM1 HTS: 14.0

Results for CC(C)(C)C1CCC(C(=O)Nc2nccs2)CC1 (stereo not given) ?
esBAF inh: 52.8*; HSF1 activator: -2.9; Wnt bcat act: -0.4; HSF1 inh: 1.8

How did C[C@@H](NC(=O)C[C@H]1C[C@H]2c3cc(NC(=O)c4cccnc4)ccc3O[C@H]2[C@@H](CO)O1)c1ccccc1 do in these assays?
esBAF inh: 4.1

Results for COc1ccc(NC(=O)CSc2ccc3c4c(cccc24)C(=O)c2ccccc2-3)cc1 ?
esBAF inh: 20.4; HSF1 activator: 58.5*; Wnt bcat act: 2.7; HSF1 inh: 12.1

What do the screens show for `Fc1cccc(F)c1CSc1nc2ccccc2[nH]1`?
esBAF inh: 42.1*; HSF1 activator: 34.6; HSF1 inh: 30.3; MITF TRPM1 HTS: 71.4

How did O=C(c1cc(COc2ccc(F)cc2F)on1)N1CC[C@@H]2CCCC[C@H]2C1 do in these assays?
esBAF inh: 6.4; HSF1 activator: 6.4; Wnt bcat act: 1.2; HSF1 inh: -1.1; MITF TRPM1 HTS: 12.1

What do the screens show for `CCN1CCN(C(=O)c2cc(COc3ccc4ncccc4c3)on2)CC1`?
esBAF inh: -10.0; HSF1 activator: 0.6; Wnt bcat act: -0.5; HSF1 inh: -8.5; MITF TRPM1 HTS: -7.4

Results for Cc1ccc(S(=O)(=O)N(C)C[C@@H]2OCCCC[C@H](C)Oc3ccc(NC(=O)c4ccccc4)cc3C(=O)N([C@H](C)CO)C[C@@H]2C)cc1 ?
esBAF inh: 1.9

How did O=C(Nc1ccccc1)N1CCOCC1 do in these assays?
esBAF inh: 8.8; HSF1 activator: -5.2; Wnt bcat act: -6.7; HSF1 inh: -6.1

Bioassay records (PubChem BioAssay)
